PubChem BioAssay
For some of these results: Measured potencies and affinities stand elsewhere. The source made the active and inactive calls.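 Rule for the calls, unless noted: active = primary screen hit whose calcium fluorescence ratio, in both repeats, exceeds the weak agonist control mean by 3 SD; inactive = the rest.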

How the values were obtained:
[1] = system: TRPC4 beta (transient receptor potential cation channel C4), mouse; experiment: TRPC4 cation channel opening, retest – cell-based, Fluo4 calcium, HEK293 TRPC4beta/mu-opioid, duplicates, 10 µM, confirmation (AID 2426;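 active = fluorescence ratio normalized to control raised more than 50% in primary screen plus both repeat runs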); details: Fluo4 calcium fluorescence, at 10 µM; hits give high values
[2] = system: transient receptor potential cation channel C4 beta (TRPC4), mouse; experiment: TRPC4 cation channel opening, second retest – cell-based, second round, Fluo4, HEK293 TRPC4beta/mu-opioid, 1 µM, confirmation (AID 2461;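 active = primary screen active and over 50% activation in each of two duplicate runs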); details: Fluo4 calcium fluorescence, at 1 µM; hits give high values
[3] = system: TRPC4 (transient receptor potential cation channel C4 beta), mouse; experiment: potentiation of DAMGO EC20 TRPC4 response – cell-based, second round, Fluo-4, HEK293 TRPC4beta/mu-opioid, 1 µM, confirmation (AID 2554;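 active = primary screen hit whose fluorescence ratio, in both repeats, exceeds the weak agonist control mean by 3 SD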); details: DAMGO EC20, Fluo-4 calcium flux, at 1 µM; hits give high values
[4] = system: TRPC4 beta (transient receptor potential cation channel C4), mouse; experiment: potentiation of DAMGO EC20 TRPC4 response – cell-based, Fluo-4, HEK293 TRPC4beta/mu-opioid, confirmation (AID 2555); details: DAMGO EC20, Fluo-4 calcium flux, at 10 µM; hits give high values
[5] = target: Short transient receptor potential channel 4 (Mus musculus) (UniProt Q9QUQ5); experiment: blockers of DAMGO-evoked TRPC4 calcium flux – cell-based, Fluo4, HEK293 TRPC4beta/mu-opioid, confirmation (AID 2636;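 active = calcium signal cut by more than 3 SD below the full-agonist control yet still positive, in both repeats and the earlier primary screen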); details: at 10 µM; hits give high values
[6] = target: Short transient receptor potential channel 4 (Mus musculus) (UniProt Q9QUQ5); experiment: blockers of DAMGO-evoked TRPC4 calcium flux – cell-based, second round, Fluo4, HEK293 TRPC4beta/mu-opioid, 1 µM, confirmation (AID 2637;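 active = calcium signal ratio cut to more than 3 SD under the fully stimulated control mean yet still positive, in both repeats and the primary screen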;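 for inhibition: percent of integrated ratio relative to wells lacking test compound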); details: at 1 µM; hits give high values
[7] = target: Short transient receptor potential channel 4 (Mus musculus) (UniProt Q9QUQ5); experiment: calcium entry via TRPC4 opening agents – cell-based, HEK293 TRPC4/mu-opioid, Fluo-4 calcium, dose response (AID 434937;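 active = primary screen activator hit with a dose response curve and TRPC4 channel activation at any tested dose; inactive = no activation, no dose response, or not a primary hit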)
[8] = target: Short transient receptor potential channel 4 (Mus musculus) (UniProt Q9QUQ5); experiment: potentiation of DAMGO-evoked TRPC4 calcium signal – cell-based, HEK293 TRPC4/mu-opioid, Fluo-4 calcium, EC20 DAMGO, dose response (AID 434941;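 active = earlier screen potentiator hit that boosts the TRPC4 ion channel at some dose, with a dose response; inactive = no potentiation, no dose response, or not a prior hit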;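 note: calcium entry triggered by an EC20 dose of DAMGO at the co-expressed mu-opioid receptor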)
[9] = target: Short transient receptor potential channel 6 (Mus musculus) (UniProt Q61143); experiment: TRPC6 blockade by TRPC4 inhibitor hits – cell-based, HEK293, membrane potential dye, duplicate, selectivity assay for TRPC4 inhibitor project, confirmation (AID 434948;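 active = active in primary screen and both duplicates, each dropping signal beyond three positive-control SD with fluorescence still positive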); details: HEK293 TRPC6, membrane potential dye fluorescence, at 10 µM, stimulated with maximal-effect acetylcholine; hits give high values
[10] = target: Short transient receptor potential channel 6 (Mus musculus) (UniProt Q61143); experiment: TRPC6 opening by TRPC4 activator hits – cell-based, HEK293, membrane potential dye, duplicate, selectivity assay for TRPC4 activator project, confirmation (AID 434950;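 active = membrane potential signal rise above negative control mean plus 3 SD in both duplicates, also active in the earlier TRPC4 screen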); details: HEK293 TRPC6, membrane potential fluorescence, at 10 µM; activation: hits give high values; outcome: activation
[11] = target: Short transient receptor potential channel 6 (Mus musculus) (UniProt Q61143); experiment: positive modulators of mouse TRPC6 channel – HEK293 cells, membrane potential dye, duplicate, selectivity assay for TRPC4 potentiator project, confirmation (AID 434952;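 active = compound raising the membrane signal above positive-control mean plus 3 SD in both repeats, and a primary screen hit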); details: HEK293 TRPC6, membrane potential dye fluorescence, at 10 µM, maximal acetylcholine added after compound; hits give high values
[12] = target: Short transient receptor potential channel 4 (Mus musculus) (UniProt Q9QUQ5); experiment: calcium flux activators in TRPC4/5HT1a cells, counter-screen for TRPC4 activator project, cell-based, second counter screen, HEK293 TRPC4/5HT1a, Fluo-4 (AID 434977;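 active = calcium signal rise above buffer-control mean plus 5 SD in both duplicates, and also a hit in the primary screen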); details: Fluo-4 calcium flux, at 10 µM; hits give high values
[13] = serotonin-gated TRPC4 signal block – cell-based, second counter screen, HEK293 TRPC4/5HT1a, Fluo-4, counter-screen for TRPC4 inhibitor project, confirmation (AID 434978;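 active = primary screen active whose calcium signal fell more than 3 SD beyond the full-serotonin control mean in both duplicate plates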;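 for outcome: serotonin given first at submaximal then at maximal dose after compound preincubation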); details: Fluo-4 calcium flux, at 10 µM, serotonin added to trigger calcium flux; hits give high values
[14] = system: TRPC4 (mouse), co-expressed with 5HT1a in HEK293; experiment: enhancement of serotonin-evoked TRPC4 response – cell-based, second counter screen, HEK293 TRPC4/5HT1a, Fluo-4, counter-screen for TRPC4 potentiator project, confirmation (AID 434979;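 active = signal rise over 3 SD above mean of control wells given weak agonist, in both repeats and first screen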); details: Fluo-4 calcium flux, at 10 µM, serotonin added at its EC20 dose; hits give high values
[15] = nonspecific calcium rise without TRPC4 – cell-based, HEK293 mu-opioid receptor line, counter-screen for TRPC4 activator project, confirmation (AID 449723;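 active = hit in primary screen, with calcium signal over 5 SD above buffer well mean in both duplicates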;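 note: counter screen cells carry the mu-opioid receptor alone and lack TRPC4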); details: HEK293 mu-opioid cells, Fluo-4 calcium fluorescence, at 10 µM; hits give high values
[16] = nonspecific potentiation of DAMGO calcium response – cell-based, HEK293 mu-opioid receptor line, counter-screen for TRPC4 allosteric potentiator project, confirmation (AID 449724;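 active = calcium signal rise more than 3 SD above the low-dose agonist control mean, in both duplicate plates and the primary screen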); details: HEK293 mu-opioid receptor cells, Fluo-4 calcium flux, at 10 µM, compound added before EC20 DAMGO stimulus; hits give high values

Measured: inhibition

Short transient receptor potential channel 6 (Mus musculus), sequence (Q61143 whole entry, looked up): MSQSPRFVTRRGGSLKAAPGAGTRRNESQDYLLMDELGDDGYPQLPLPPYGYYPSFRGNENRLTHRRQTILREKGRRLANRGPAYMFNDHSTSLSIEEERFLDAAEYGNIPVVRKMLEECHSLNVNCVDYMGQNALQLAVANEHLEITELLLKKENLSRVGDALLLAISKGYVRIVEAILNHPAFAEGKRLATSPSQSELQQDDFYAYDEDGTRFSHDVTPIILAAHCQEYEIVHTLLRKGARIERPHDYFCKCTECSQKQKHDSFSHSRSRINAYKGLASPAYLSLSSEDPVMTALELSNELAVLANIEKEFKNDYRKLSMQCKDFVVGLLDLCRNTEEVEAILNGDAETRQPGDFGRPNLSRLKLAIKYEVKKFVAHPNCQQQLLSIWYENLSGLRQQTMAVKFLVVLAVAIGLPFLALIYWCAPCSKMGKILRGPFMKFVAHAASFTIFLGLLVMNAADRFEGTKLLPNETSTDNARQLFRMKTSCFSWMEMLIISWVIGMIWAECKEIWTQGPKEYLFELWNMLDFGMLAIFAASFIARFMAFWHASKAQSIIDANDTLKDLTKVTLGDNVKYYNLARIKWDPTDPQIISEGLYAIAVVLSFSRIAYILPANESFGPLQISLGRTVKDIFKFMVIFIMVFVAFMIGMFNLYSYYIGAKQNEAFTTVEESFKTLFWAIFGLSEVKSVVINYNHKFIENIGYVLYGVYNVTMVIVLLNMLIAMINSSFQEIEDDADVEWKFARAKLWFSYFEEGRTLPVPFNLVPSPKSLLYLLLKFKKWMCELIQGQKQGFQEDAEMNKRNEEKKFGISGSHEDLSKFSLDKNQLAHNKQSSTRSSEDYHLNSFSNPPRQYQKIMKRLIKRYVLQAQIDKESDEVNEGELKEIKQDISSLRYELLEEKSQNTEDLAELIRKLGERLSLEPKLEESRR
Short transient receptor potential channel 4 (Mus musculus), sequence (Q9QUQ5 whole entry, looked up): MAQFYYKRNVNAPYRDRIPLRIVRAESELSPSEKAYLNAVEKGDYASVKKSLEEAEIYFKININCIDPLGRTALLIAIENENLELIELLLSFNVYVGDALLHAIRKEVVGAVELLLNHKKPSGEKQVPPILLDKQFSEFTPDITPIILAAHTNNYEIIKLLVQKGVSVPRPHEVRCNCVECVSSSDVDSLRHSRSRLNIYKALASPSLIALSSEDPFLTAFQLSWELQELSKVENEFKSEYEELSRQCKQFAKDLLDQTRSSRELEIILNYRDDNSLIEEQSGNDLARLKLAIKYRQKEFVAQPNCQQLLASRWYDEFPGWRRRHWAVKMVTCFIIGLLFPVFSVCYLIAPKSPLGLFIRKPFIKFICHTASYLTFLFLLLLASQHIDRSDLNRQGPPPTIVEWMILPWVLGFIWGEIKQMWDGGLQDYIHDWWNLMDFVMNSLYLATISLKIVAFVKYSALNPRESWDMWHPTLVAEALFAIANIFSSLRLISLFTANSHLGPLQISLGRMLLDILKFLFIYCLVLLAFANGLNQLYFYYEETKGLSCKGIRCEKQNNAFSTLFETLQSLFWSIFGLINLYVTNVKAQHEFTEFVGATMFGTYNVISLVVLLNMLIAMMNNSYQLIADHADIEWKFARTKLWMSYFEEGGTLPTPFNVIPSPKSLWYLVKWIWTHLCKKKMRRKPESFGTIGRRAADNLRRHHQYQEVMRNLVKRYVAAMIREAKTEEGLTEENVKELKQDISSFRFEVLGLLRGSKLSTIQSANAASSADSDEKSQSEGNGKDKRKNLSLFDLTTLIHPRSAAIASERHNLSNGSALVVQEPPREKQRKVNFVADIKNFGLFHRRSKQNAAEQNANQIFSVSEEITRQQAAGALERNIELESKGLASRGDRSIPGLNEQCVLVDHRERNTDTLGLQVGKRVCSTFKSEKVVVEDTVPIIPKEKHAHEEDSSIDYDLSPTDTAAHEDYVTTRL

Cn1c(-c2ccccc2)cnc1NCc1ccc(F)cc1
active: [5] 81% | [6] 53% | [13] 25.1%
inactive: all other assays above

COC(=O)CSc1nnc(-c2sc3cc(OC)ccc3c2Cl)n1C
active: [5] 95% | [6] 59%
inactive: all other assays above

COc1ccc(SC[C@H](Cc2ccccc2)N2CCN(C)CCC2=O)cc1
active: [5] 95% | [6] 40%
inactive: all other assays above

O=C(COc1ccc(F)cc1)c1c(O)cc(O)cc1O
active: [5] 84% | [13] 36.3%
inactive: all other assays above

CC1CCc2c(sc(/N=C/N(C)C)c2C#N)C1 (configuration not stated)
active: [5] 78%
inactive: all other assays above

Cc1ccc(C(C)(C)C)cc1S(=O)(=O)Nc1nc2ccccc2nc1Cl
active: [13] 6.84%
inactive: all other assays above

CCCCOc1ccc(CSCCN=C(N)N)cc1
active: [5] 88% | [6] 42% | [13] 40.1%
inactive: all other assays above
